# The source made the active and inactive calls. Unless noted, the rule behind the calls is not given here.
# Columns and labels:
# [1] = test system: XIP peptide (Xip251-270) binding; assay: XIP fragment 251-270 binding compounds – biochemical, small-molecule microarray, fluorescence 635/667 nm, 0.1 µg/mL protein, primary screen (AID 1182); details: fluorescent protein binding, 635 nm, higher = more signal, called active from +8 up or from −8 down
# XIP peptide (Xip251-270) = assay: compounds binding XIP fragment 251-270 – biochemical, small-molecule microarray, fluorescence 635/667 nm, 0.5 µg/mL protein, primary screen (AID 1183); details: fluorescence 635 nm, higher = more signal
# [2] = blood-stage malaria parasite viability loss – strain 3D7, DAPI fluorescence, 100 nL, primary screen (AID 1184);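 note: parasites grown inside human red blood cells in medium with human serum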; details: P. falciparum 3D7 growth, 3 d, higher = more signal
# [3] = target: Homeobox protein Hox-A13 (Mus musculus) (UniProt Q62424); assay: disruptors of Hoxa13 oligonucleotide interaction – biochemical, fluorescence polarization, labeled oligonucleotide, primary screen (AID 1185); details: Hoxa13:DNA binding, 15 min, higher = more signal, called active from +8 up or from −8 down
# Homeobox protein Hox-A13 (Mus musculus), sequence (Q62424 whole entry, looked up): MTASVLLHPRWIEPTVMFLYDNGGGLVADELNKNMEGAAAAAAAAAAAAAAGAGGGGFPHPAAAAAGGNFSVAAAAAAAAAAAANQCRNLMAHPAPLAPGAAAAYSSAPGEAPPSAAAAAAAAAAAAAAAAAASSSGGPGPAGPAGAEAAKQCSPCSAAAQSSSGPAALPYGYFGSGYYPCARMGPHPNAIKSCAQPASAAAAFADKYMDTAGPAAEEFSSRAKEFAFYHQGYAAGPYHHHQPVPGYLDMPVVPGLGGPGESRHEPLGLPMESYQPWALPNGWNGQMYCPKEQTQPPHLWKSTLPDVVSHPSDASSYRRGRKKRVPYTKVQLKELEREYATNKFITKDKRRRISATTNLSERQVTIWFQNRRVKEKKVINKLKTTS
# [4] = blockers of DNA damage checkpoint Chk1 activation – imaging, HeLa, hydroxyurea, phospho-Chk1 antibody, percent positive cells, primary screen (AID 1186); details: hydroxyurea-induced phospho-Chk1 immunofluorescence imaging, higher = more signal
# [5] = blockers of DNA damage checkpoint Chk1 activation – imaging, HeLa, hydroxyurea, phospho-Chk1 nuclear intensity, primary screen (AID 1187); details: hydroxyurea-induced phospho-Chk1 immunofluorescence imaging, higher = more signal
SMILES,composite z-score [1],composite z-score (XIP peptide (Xip251-270)),z-score [2],z-score [3],z-score [4],z-score [5]
C=C(COC)C(=O)CC[C@H](OC(=O)c1ccccc1-c1ccccc1C(=O)O)c1ccc(CO)o1,1.28 (inactive),0.393,0.399,-6.22 (inactive),0.44 (inactive),-0.37 (inactive)
O=C(N1CCOCC1)[C@@]1(CCS(=O)(=O)c2ccccc2)COC(c2ccc(OCCCO)cc2)=N1,0.429 (inactive),0.599,-1.34,-5.88 (inactive),0.145 (inactive),0.273 (inactive)
COC(=O)[C@@]1(Cc2ccc(F)cc2)[C@H]2c3cc(C(=O)N4CCCC4)n(Cc4ccccc4)c3C[C@H]2CN1C(=O)c1ccccc1,0.0584 (inactive),0.703,-0.443,-3.98 (inactive),-0.0167 (inactive),0.0304 (inactive)
COC(=O)[C@]1(Cc2ccccc2N=[N+]=[N-])N=C(c2ccc(OCCCO)cc2)O[C@@H]1c1ccccc1,0.857 (inactive),0.797,-1.44,-2.09 (inactive),-0.88 (inactive),-1.26 (inactive)
C=C[C@@H](O)[C@H]1CC(c2ccccc2)=NO1,0.465 (inactive),-0.299,0.99,-0.345 (inactive),-0.386 (inactive),-0.573 (inactive)
CN1C(=O)C2C=CC(C(O)c3ccc(F)cc3)N(N3CCCCC3)C2C1=O (stereo not given),0.612 (inactive),-0.635,-0.0184,-7.46 (inactive),0.64 (inactive),-0.206 (inactive)
O=C(O)[C@@]1(Cc2ccccc2)COC(c2ccc(OCCCO)cc2)=N1,-0.781 (inactive),-0.486,-0.0272,-1.29 (inactive),-0.0393 (inactive),0.204 (inactive)
COCCCNC(=O)[C@@]1(Cc2ccccc2CN=[N+]=[N-])N=C(c2ccc(OCCCO)cc2)O[C@H]1c1ccccc1N=[N+]=[N-],0.167 (inactive),0.668,-2.22,-2.62 (inactive),-0.498 (inactive),-0.475 (inactive)
COC(=O)[C@@]1(Cc2ccc(OC)cc2)[C@H]2c3cc(C(=O)N4CCCC4)n(CCc4ccc(O)c(OC)c4)c3C[C@H]2CN1C(=O)c1ccccc1,0.739 (inactive),-0.506,-0.37,-4.35 (inactive),0.219 (inactive),0.0055 (inactive)
COc1ccc(CCNC(=O)[C@@H]2c3ccccc3C(=O)N(Cc3ccccc3C(F)(F)F)[C@H]2c2ccc(CO)cc2)cc1,-0.251 (inactive),0.766,-0.756,-3.85 (inactive),0.239 (inactive),0.61 (inactive)
CCCN1C(=O)[C@@H]2Cc3c([nH]c4ccccc34)[C@@H](c3cccc(O)c3)N2C1=O,-0.227 (inactive),0.181,1.39,-0.802 (inactive),-0.0463 (inactive),-0.202 (inactive)
COc1ccc(C#Cc2ccc3c(c2)[C@]2(C(=O)N3)[C@H](C(N)=O)[C@H]3C(=O)O[C@H](c4ccccc4)[C@H](c4ccccc4)N3[C@@H]2c2ccc(O)cc2)cc1,1.13 (inactive),0.712,0.0021,-0.559 (inactive),-0.607 (inactive),-0.861 (inactive)
COC(=O)C(CC#Cc1ccc2c(c1)[C@]1(C(=O)N2)[C@H](c2ccccc2OCCO)N2[C@H](c3ccccc3)[C@H](c3ccccc3)OC(=O)[C@H]2[C@@H]1C(=O)Nc1nc2ccccc2s1)C(=O)OC,1.32 (inactive),0.727,-2,0.787 (inactive),-0.0918 (inactive),-0.269 (inactive)
CCCCCCCCCCC(O)C1C=CC2C(=O)NC(=O)C2N1Nc1ccccn1 (stereo not given),-0.0785 (inactive),-0.0706,1.05,-2.89 (inactive),0.764 (inactive),0.554 (inactive)
[N-]=[N+]=Nc1ccccc1[C@H]1OC(c2ccc(OCCCO)cc2)=N[C@@]1(Cc1ccccc1)C(=O)NCc1ccccc1,1.39 (inactive),0.596,-2.24,-2.71 (inactive),-0.684 (inactive),-0.5 (inactive)
CC(C)(C)OC(=O)CC[C@]1(C(=O)O)COC(c2ccc(OCCCO)cc2)=N1,3.69 (inactive),0.532,1.22,-1.32 (inactive),-0.325 (inactive),-0.122 (inactive)
C[C@H]1NC(=O)C([C@@H](C)OCc2ccccc2)NC(=O)[C@@]23C(=O)N[C@@H](Cc4ccccc4)C2[C@H](C)[C@@]2(C)O[C@H]2C3/C=C/CC/C=C/CNC1=O (stereo not given in full),0.249 (inactive),-0.764,-2.74,-6.35 (inactive),-0.295 (inactive),0.3 (inactive)
C=CCOC(=O)[C@@H]1[C@H]2C(=O)O[C@H](c3ccccc3)[C@H](c3ccccc3)N2[C@H](c2ccc(OCCOC(=O)[C@@H]3C[C@@H]4C(=O)N5CCC[C@H]5C(=O)N4[C@@H]3c3cccc(OCCO)c3)cc2)[C@@]12C(=O)Nc1ccc(I)cc12,0.284 (inactive),0.632,-1.72,1.17 (inactive),0.021 (inactive),0.318 (inactive)

SMILES,composite z-score [1],composite z-score (XIP peptide (Xip251-270)),z-score [2],z-score [3],z-score [4],z-score [5]
CN1C(=O)C2C=CC(C(O)COCc3ccccc3)N(Nc3ccccc3)C2C1=O (stereo not given),-0.184 (inactive),0.311,0.872,-2.91 (inactive),0.466 (inactive),0.764 (inactive)
NC(=O)NCC#Cc1ccc2c(c1)[C@]1(C(=O)N2)[C@H](c2ccc(O)cc2)N2[C@H](c3ccccc3)[C@H](c3ccccc3)OC(=O)[C@H]2[C@@H]1C(N)=O,-0.0765 (inactive),0.603,0.637,-4.21 (inactive),-0.681 (inactive),-0.878 (inactive)
C=CCC(OC(C)=O)[C@@H]1[C@@H](N(Cc2cccc3ccccc23)C(=O)c2ccc(C)cc2)c2cc(OCCCO)ccc2N1C(=O)c1ccc2ccccc2c1 (stereo not given in full),0.591 (inactive),0.52,-2.2,-0.0802 (inactive),-0.995 (inactive),-0.761 (inactive)
O=C1c2ccccc2[C@](Cc2ccccc2I)(C(=O)NCC(F)(F)F)[C@H](c2ccc(CO)cc2)N1Cc1ccccc1,0.164 (inactive),0.647,-0.945,-4.04 (inactive),-0.25 (inactive),-0.634 (inactive)
CCCc1cc2c(n1Cc1ccc(OC)cc1)C(C)C1CN(C(=O)c3ccccc3)C(C)(C(=O)OC)C21 (stereo not given),-0.0607 (inactive),0.174,-1.42,-3.45 (inactive),0.5 (inactive),0.396 (inactive)
CC(C)CNC(=O)[C@@]1(C)c2ccccc2C(=O)N(Cc2ccccc2)[C@H]1c1ccc(CO)cc1,1.06 (inactive),-0.951,0.301,-2.75 (inactive),0.105 (inactive),-0.267 (inactive)
N#Cc1ccc(NN2C(C(O)c3ccccc3)C=CC3C(=O)N(c4ccccc4)C(=O)C32)cc1 (stereo not given),0.283 (inactive),0.026,0.635,-2.61 (inactive),0.422 (inactive),0.691 (inactive)
COCCCNC(=O)[C@]1(Cc2ccccc2)N=C(c2ccc(OCCCO)cc2)O[C@@H]1c1ccccc1N=[N+]=[N-],0.829 (inactive),0.576,-2.7,-4.42 (inactive),-1.82 (inactive),-6.65 (inactive)
CC(C)N1CC=CC23O[C@@H]4C=CCOC(=O)[C@@H]4[C@H]2C(=O)N(CCCCCCO)[C@@H]3C1=O (stereo not given in full),-0.0725 (inactive),-0.262,-0.511,-3.69 (inactive),0.477 (inactive),0.454 (inactive)
CC(C)(C)OC(=O)CC[C@@]1(C(=O)N2CCCCC2)N=C(c2ccc(OCCCO)cc2)O[C@@H]1c1ccccc1CN=[N+]=[N-],1.32 (inactive),0.824,-2.24,-4.37 (inactive),-0.325 (inactive),-0.038 (inactive)
C=CC[C@@]1(C(=O)NCCN2CCOCC2)N=C(c2ccc(OCCCO)cc2)O[C@@H]1c1ccccc1,0.202 (inactive),0.638,-0.825,-6.6 (inactive),0.426 (inactive),0.0737 (inactive)
COc1ccccc1CN1C(=O)c2ccccc2[C@](Cc2ccccc2I)(C(=O)NCCN2CCOCC2)[C@@H]1c1ccc(CO)cc1,-0.0028 (inactive),0.755,-2.26,-4.74 (inactive),-0.252 (inactive),0.0168 (inactive)
CC(C)C(CO)N1C(=O)[C@@H]2[C@H]3C(=O)OCC=C[C@H]3OC23C=CCN(Cn2nnc4ccccc42)C(=O)[C@@H]13 (stereo not given in full),-0.406 (inactive),-0.705,-0.229,-3.05 (inactive),0.123 (inactive),0.11 (inactive)
C[N+](C)(C)CCCCNC(=O)[C@H]1C[C@H]2C(=O)NCC(=O)N2[C@H]1c1ccc(O)cc1,0.696 (inactive),0.922,0.258,-0.735 (inactive),-1.02 (inactive),-0.701 (inactive)
COC(=O)[C@]1(Cc2ccccc2CN=[N+]=[N-])N=C(c2ccc(OCCCO)cc2)O[C@@H]1c1ccccc1CN=[N+]=[N-],0.319 (inactive),0.728,-2.27,0.13 (inactive),-0.716 (inactive),-0.601 (inactive)
O=C1NC(=O)C2C1C=CC(C(O)CCc1ccccc1)N2Nc1ccccn1 (stereo not given),0.415 (inactive),0.932,0.581,-0.354 (inactive),-0.181 (inactive),-0.426 (inactive)
COCCOC(=O)N1C(=O)[C@@]2(c3cc(C#Cc4ccc(OC)cc4)ccc31)[C@H](C(N)=O)[C@H]1C(=O)O[C@H](c3ccccc3)[C@H](c3ccccc3)N1[C@@H]2c1ccc(OCCO)cc1,0.283 (inactive),0.721,-2.35,-1.11 (inactive),0.0311 (inactive),0.239 (inactive)
